Source: PubChem BioAssay (National Center for Advancing Translational Sciences (NCATS))
Giardia FBPA inh-1 = qHTS Assay for Inhibitors of Fructose-1,6-bisphosphate Aldolase from Giardia Lamblia; purified Giardia FBPA; Potency, µM (doses to about 59.6 µM), most hits filed as inhibitors; hit rate 0.71% among 290,000; AID 2451, 2010; further: nearly all actives have a fitted effect of over 55% in size
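40 nM FBPA preincubated 10 min at RT with compound (up to 57.5 uM final), then substrate plus GAPDH/TPI/NAD/arsenate coupling and diaphorase/resazurin added. Fluorescence read after 20 min at RT, 525/598 nm.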
AMA1 RON2 block = qHTS for Inhibitors of AMA1-RON; Towards Development of Antimalarial Drug Lead: Primary Screen; Plasmodium falciparum AMA1 (3D7) - RON2 peptide interaction; AlphaScreen AMA1-biotinylated RON2 peptide binding; Potency, µM (series often up to 58.2 µM), most hits filed as inhibitors; hit rate 0.2% among 360,000; further: nearly all actives have a fitted effect of over 45% in size
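AMA1 (3D7) with his tag at 25 nM final met compounds first, then biotinylated RON2 peptide at 25 nM; detection used donor plus acceptor beads, 10 µg/mL apiece, read by AlphaScreen after 30 min at room temperature.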
AmpC inh no detg = qHTS Inhibitors of AmpC Beta-Lactamase (assay without detergent). P00811. AmpC nitrocefin hydrolysis, absorbance 480 nm, 0.0001% Triton. Potency, µM (doses to about 57.1 µM), usual class: inhibitors. hit rate 0.52% among 330,000; further: nearly all actives have a fitted effect of over 20% in size
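AmpC (5.3 nM in the dispensed reagent) in 20 mM phosphate pH 7.0 with 0.01% (detergent screen) or 0.0001% Triton X-100 was preincubated with compounds for 15 min at room temperature. Nitrocefin was then added from an 800 uM solution, and hydrolysis was followed at 480 nm.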
AmpC detergent = qHTS Inhibitors of AmpC Beta-Lactamase (assay with detergent); AID 485294, 2010; P00811; Potency, µM (series often up to 114 µM), actives largely listed as inhibitors; AmpC hydrolysis of nitrocefin, absorbance 480 nm, 0.01% Triton; hit rate 0.041% among 370,000; further: nearly all actives have a fitted effect of over 25% in size
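20 mM phosphate pH 7.0 + 0.01% (detergent screen) or 0.0001% Triton X-100; 5.3 nM AmpC reagent; cpd preinc 15 min RT; nitrocefin (800 uM stock) to start; A480 q20 s × 4 min; Activity was normalised to no-enzyme and no-compound control wells.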
Giardia growth = qHTS Assay for Inhibitors of Fructose-1,6-bisphosphate Aldolase from Giardia Lamblia: Giardia lamblia growth inhibition | shares compounds with Giardia FBPA inh-1 | Giardia lamblia trophozoite growth inhibition | Potency, µM (series often up to 57.5 µM), hits mostly inhibitors | hit rate 5% among 1,500 | AID 2785, 2010;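 further: trophozoites exposed to compound for 48 h at 37 °C; nearly all actives have a fitted effect of over 70% in size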
Mammal cell tox = qHTS Assay for Inhibitors of Fructose-1,6-bisphosphate Aldolase from Giardia Lamblia: Mammalian cellular toxicity. shares compounds with Giardia FBPA inh-1. mammalian cell viability counter-screen, qHTS. Potency, µM (titrated, usually from 57.5 µM), hits mostly inhibitors. hit rate 4% among 1,500;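 further: Chinese hamster ovary cells used as mammalian cytotoxicity surrogate; viability measured as cellular ATP by luminescence; compound exposure lasted 48 h before reading; nearly all actives have a fitted effect of over 60% in size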
Giardia FBPA inh-2 = qHTS Assay for Inhibitors of Fructose-1,6-bisphosphate Aldolase from Giardia Lamblia: Primary screen confirmation; shares compounds with Giardia FBPA inh-1; purified Giardia aldolase enzyme activity, qHTS; Potency, µM (top dose mostly 57.5 µM), actives largely listed as inhibitors; hit rate 5% among 1,500; further: nearly all actives have a fitted effect of over 45% in size
Rabbit FBPA inh = qHTS Assay for Inhibitors of Fructose-1,6-bisphosphate Aldolase from Giardia Lamblia: Rabbit FBPA Selectivity; shares compounds with Giardia FBPA inh-1; Rabbit muscle FBPA enzyme inhibition, selectivity counter-screen; Potency, µM (series often up to 57.5 µM), hits mostly inhibitors; hit rate 4% among 1,500; further: nearly all actives have a fitted effect of over 60% in size
Target sequence (P00883 whole entry, looked up): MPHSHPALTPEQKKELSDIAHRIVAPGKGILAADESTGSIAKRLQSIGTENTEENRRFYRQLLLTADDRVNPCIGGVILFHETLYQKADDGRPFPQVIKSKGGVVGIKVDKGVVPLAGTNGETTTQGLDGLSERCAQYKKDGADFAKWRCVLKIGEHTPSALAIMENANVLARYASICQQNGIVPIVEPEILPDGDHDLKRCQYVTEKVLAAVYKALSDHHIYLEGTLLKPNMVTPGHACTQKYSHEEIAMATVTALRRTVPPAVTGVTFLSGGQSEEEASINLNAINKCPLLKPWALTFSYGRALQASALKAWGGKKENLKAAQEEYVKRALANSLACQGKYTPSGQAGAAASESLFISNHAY
GAPDH coupling = qHTS Assay for Inhibitors of Fructose-1,6-bisphosphate Aldolase from Giardia Lamblia: Coupling assay counterscreen confirmation; Potency, µM (titrated, usually from 57.5 µM), actives largely listed as inhibitors; AID 2795, 2010; GAPDH coupling enzyme counterscreen, biochemical, qHTS; shares compounds with Giardia FBPA inh-1; hit rate 6% among 1,500; further: nearly all actives have a fitted effect of over 55% in size
Of the large screens only hits and unclear results are named; the others gave an inactive call (follow-up assays come after a bar, where shown); [ ] = remark or other dose. Most compounds without a hit are left out; they make up all but 1.1% or so of the library. The call rests on the fitted dose curve; in most records, active means well fitted curve in the direction sought with a large enough effect; inconclusive means small, poorly fitted or top-dose-only effect, or another doubt; inactive means no such curve, though single readings can be large; an effect the other way counts as inactive or inconclusive.

COCCCn1c(SCC(=O)Nc2ccc(OC)cc2)nc2c(sc3ccccc32)c1=O	none (no result: Giardia FBPA inh-1, AMA1 RON2 block, AmpC inh no detg)
Cc1cc(C)nc(SCCN(C)C)n1	none
C[C@@]12CCC(=O)C=C1CC[C@@H]1[C@@H]2[C@H](O)C[C@]2(C)[C@@H]1CC[C@]2(O)C(=O)CO	none (no result: AMA1 RON2 block, AmpC inh no detg, AmpC detergent)
Cc1ccc([C@H]2C[C@H](n3cc(-c4ccc(F)cc4)nn3)[C@@H](O)CN2CC2CCCCC2)cc1	none (no result: Giardia FBPA inh-1, AmpC inh no detg, AmpC detergent)
COc1ccc(CN2CCN(Cc3ccccc3F)CC2)cc1OC	Giardia FBPA inh-1 16µM, AMA1 RON2 block inconclusive, AmpC detergent inconclusive | Giardia growth inactive | Mammal cell tox inactive | Giardia FBPA inh-2 inactive | Rabbit FBPA inh inactive | GAPDH coupling inactive
COc1cc(NC(=O)c2ccno2)cc(C(=O)Nc2cccc(C(F)(F)F)c2)c1	none
CCN1CCN(CC(=O)Nc2c(OC)cccc2OC)CC1	Giardia FBPA inh-1 13µM | Giardia growth inactive[10.4 µM] | Mammal cell tox inactive | Giardia FBPA inh-2 inactive | Rabbit FBPA inh inactive | GAPDH coupling inactive
CO[C@H]1CN(C)C(=O)c2cc(NC(=O)C3CCOCC3)ccc2OC[C@H](C)N(Cc2nccs2)C[C@H]1C	none (no result: Giardia FBPA inh-1, AmpC inh no detg, AmpC detergent)
COc1ccccc1CN1CCN(Cc2ccc(Cl)cc2)CC1	Giardia FBPA inh-1 inconclusive, AMA1 RON2 block inconclusive
COc1ccccc1N1CCN(Cc2ccc(SC)cc2)CC1	Giardia FBPA inh-1 16µM, AMA1 RON2 block 20µM, AmpC detergent inconclusive | Giardia growth inactive | Mammal cell tox inactive | Giardia FBPA inh-2 inactive | Rabbit FBPA inh inactive | GAPDH coupling inactive
COc1ccc(C2c3sc(=O)[nH]c3SC3C4CCC(C4)C23)cc1OC (centres undefined)	none
COc1ccccc1CN1CCN(C(=O)COc2ccc3ccccc3c2)CC1	Giardia FBPA inh-1 20µM, AMA1 RON2 block inconclusive | Giardia growth inactive[10.4 µM] | Mammal cell tox inactive | Giardia FBPA inh-2 inactive | Rabbit FBPA inh inactive | GAPDH coupling inactive
COc1ccccc1N1CCN(CC(=O)Nc2ccc3c(c2)OCCO3)CC1	Giardia FBPA inh-1 18µM, AMA1 RON2 block inconclusive | Giardia growth inactive | Mammal cell tox inactive | Giardia FBPA inh-2 inactive | Rabbit FBPA inh inactive | GAPDH coupling inactive
Cc1ccc2nc3n(c(=O)c2c1)-c1ccc(Cl)cc1C(=O)NC3CC(C)C (centres undefined)	none (no result: Giardia FBPA inh-1, AMA1 RON2 block, AmpC detergent)
COc1ccc(CN2CCN(Cc3ccccc3OC)CC2)cc1	Giardia FBPA inh-1 14µM | Giardia growth inactive | Mammal cell tox inactive | Giardia FBPA inh-2 inactive | Rabbit FBPA inh inactive | GAPDH coupling inactive
O=c1[nH]nc(CNc2ccc(C(F)(F)F)cc2)c2ccccc12	AmpC detergent inconclusive
CCOC(=O)c1ccc(NC(=O)CSc2ccc(-c3sc(C)nc3C)nn2)cc1	none (no result: Giardia FBPA inh-1, AMA1 RON2 block, AmpC inh no detg)
O=C(Nc1ccc(C(=O)O)cc1)/C(=C\c1ccc2c(c1)OCO2)NC(=O)c1ccccc1Cl	none (no result: Giardia FBPA inh-1, AmpC inh no detg, AmpC detergent)
